SMILES strings stand for the structures. The panel holds about 83,000 compounds, 20% with a hit somewhere; the sample as a whole holds those more often.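 Testing used 96-well plates and a 48-hour single-concentration exposure. Example: -40 means 40% of the starting cells died.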 A number with no mark means an inactive call. Active and inactive are the calls of the source. How the source made its calls: active means growth percent below 10; inactive means the rest.

Test systems include SR leukemia; RPMI-8226 leukemia; OVCAR-8 ovarian; OVCAR-5 ovarian; OVCAR-4 ovarian; SK-OV-3 ovarian; IGROV1 ovarian; OVCAR-3 ovarian; HS 578T breast; NCI/ADR-RES ovarian; T-47D breast; BT-549 breast; MDA-MB-435 melanoma; SW-620 colon; MCF7 breast; HCT-116 colon; HCC-2998 colon; KM12 colon.
What all share (assay): NCI-60 one-dose screen, 48 h (100 = growth as untreated, 0 = no growth, -100 = all killed)
What all share (conditions): 10 µM unless noted

For the compound `Cc1ccncc1C(=O)O`, the growth with SR leukemia was 120%; with RPMI-8226 leukemia, 108%; in the experiment with OVCAR-8 ovarian, 95.5%; in the experiment on OVCAR-5 ovarian it was 94.7%; in the experiment with OVCAR-4 ovarian it was 96%; in the experiment with SK-OV-3 ovarian it was 137%. The growth in the experiment with IGROV1 ovarian is 99.6%; in the experiment with OVCAR-3 ovarian, 101%; in the experiment on HS 578T breast, 96.5%; in the experiment with NCI/ADR-RES ovarian, 96.8%; in the experiment on T-47D breast, 107%; with BT-549 breast, 99.8%. The growth is 101% in the experiment with MDA-MB-435 melanoma; 97.3% in the experiment on SW-620 colon; 101% in the experiment with MCF7 breast; 107% in the experiment on HCT-116 colon; 116% with HCC-2998 colon; 98.6% in the experiment with KM12 colon.

Turning to `CCCCCCCC(=O)SCC/C=C/[C@@H]1CC(=O)NCc2cccc(n2)CN(Cc2ccc3ccccc3c2)CC(=O)N[C@@H](C(C)C)C(=O)O1`, the growth in the experiment on SR leukemia is 3.23% (active); in the experiment on RPMI-8226 leukemia, 32.6%; with OVCAR-8 ovarian it was 22.7%; in the experiment with OVCAR-5 ovarian, 26.2%; with OVCAR-4 ovarian, 66.3%; in the experiment on SK-OV-3 ovarian it was 24.5%. Moreover, the growth is 53.2% in the experiment on IGROV1 ovarian; 47.3% in the experiment on OVCAR-3 ovarian; 34.9% with HS 578T breast; 30.8% with NCI/ADR-RES ovarian; 44.5% in the experiment with T-47D breast; 88.1% in the experiment with BT-549 breast. The growth in the experiment on MDA-MB-435 melanoma was 37.4%; in the experiment on SW-620 colon it was 76.8%; in the experiment on MCF7 breast, 26.5%; in the experiment with HCT-116 colon, 5.36% (active); with HCC-2998 colon it was 49.5%; in the experiment with KM12 colon it was 38.8%.

As for `COc1ccc(NC(=O)c2ccoc2COc2ccccc2)cc1`, the growth was 88.4% in the experiment on SR leukemia; 91.8% in the experiment with RPMI-8226 leukemia; 100% in the experiment on OVCAR-8 ovarian; 95.8% in the experiment on OVCAR-5 ovarian; 101% with OVCAR-4 ovarian; 106% in the experiment with SK-OV-3 ovarian. For the same compound, the growth was 91.2% with IGROV1 ovarian; 109% in the experiment on OVCAR-3 ovarian; 99.7% in the experiment on HS 578T breast; 93% in the experiment on NCI/ADR-RES ovarian; 95.1% in the experiment on T-47D breast; 92% with BT-549 breast. The growth with MDA-MB-435 melanoma was 73.6%; in the experiment with SW-620 colon, 97.9%; in the experiment on MCF7 breast, 88.6%; in the experiment with HCT-116 colon, 87.4%; in the experiment with HCC-2998 colon, 93%; in the experiment with KM12 colon it was 93.9%.

For the compound `COC(=O)[C@]12CC[C@@H](C)[C@H](C)[C@@H]1C1=CC[C@@H]3[C@@]4(C)C[C@@H](OC(C)=O)[C@H](O)[C@@](C)(CO)[C@@H]4[C@H](O)C[C@@]3(C)[C@]1(C)CC2`, the growth with SR leukemia was -45.7% (active); with RPMI-8226 leukemia, -29.4% (active); with OVCAR-8 ovarian, -60.9% (active); with OVCAR-5 ovarian it was -78.2% (active); in the experiment on OVCAR-4 ovarian it was -79.6% (active); with SK-OV-3 ovarian it was -95.4% (active). The growth is -58.8% (active) in the experiment on IGROV1 ovarian; -85% (active) in the experiment with OVCAR-3 ovarian; -50.5% (active) with HS 578T breast; -67.6% (active) in the experiment with NCI/ADR-RES ovarian; -66.9% (active) with T-47D breast; -81.5% (active) in the experiment on BT-549 breast. The growth in the experiment with MDA-MB-435 melanoma was -96.4% (active); in the experiment with SW-620 colon it was -67.8% (active); in the experiment on MCF7 breast it was -73.5% (active); in the experiment on HCT-116 colon it was -65.4% (active); in the experiment with HCC-2998 colon, -87.8% (active); with KM12 colon, -84.2% (active).

Turning to `COc1ccc(-c2nc(SCC(=O)Nc3ccc(C(C)=O)cc3)[nH]c(=O)c2C#N)cc1`, the growth in the experiment with SR leukemia is 97.5%; in the experiment with RPMI-8226 leukemia, 114%; in the experiment on OVCAR-8 ovarian, 91%; in the experiment with OVCAR-5 ovarian, 97.3%; in the experiment with OVCAR-4 ovarian it was 108%; in the experiment on SK-OV-3 ovarian it was 79.5%. Moreover, the growth is 106% in the experiment on IGROV1 ovarian; 108% with OVCAR-3 ovarian; 115% with HS 578T breast; 108% in the experiment on NCI/ADR-RES ovarian; 89.4% in the experiment with T-47D breast; 82.2% in the experiment with BT-549 breast. Also, the growth is 111% with MDA-MB-435 melanoma; 112% in the experiment with SW-620 colon; 97.5% with MCF7 breast; 76.3% in the experiment on HCT-116 colon; 105% in the experiment with HCC-2998 colon; 101% with KM12 colon.

Turning to `COc1ccc2[nH]c(-c3ccc(Cl)cc3)cc(=O)c2c1`, the growth with SR leukemia is 100%; with RPMI-8226 leukemia, 96.3%; in the experiment with OVCAR-8 ovarian, 103%; in the experiment with OVCAR-5 ovarian, 97.7%; in the experiment with OVCAR-4 ovarian, 98.5%; with SK-OV-3 ovarian it was 99.6%. The growth in the experiment with IGROV1 ovarian is 102%; in the experiment with OVCAR-3 ovarian it was 106%; in the experiment on HS 578T breast it was 99.7%; in the experiment with NCI/ADR-RES ovarian, 102%; with T-47D breast it was 116%; in the experiment with BT-549 breast it was 92.9%. Moreover, the growth is 94.7% in the experiment with MDA-MB-435 melanoma; 98.2% with SW-620 colon; 91.4% in the experiment on MCF7 breast; 102% in the experiment with HCT-116 colon; 100% in the experiment on HCC-2998 colon; 98.8% in the experiment on KM12 colon.

`COc1ccc(/C(=C\c2ccc3c(c2)OCO3)C(=O)Nc2nc3ccccc3s2)cc1OC`: the growth in the experiment on SR leukemia is 69.8%; in the experiment with RPMI-8226 leukemia it was 78.2%; in the experiment with OVCAR-8 ovarian, 86.8%; in the experiment on OVCAR-5 ovarian, 93.7%; with OVCAR-4 ovarian, 92.2%; in the experiment on SK-OV-3 ovarian it was 102%. In addition, the growth is 101% in the experiment with IGROV1 ovarian; 97% in the experiment with OVCAR-3 ovarian; 95% in the experiment on HS 578T breast; 98.1% in the experiment with NCI/ADR-RES ovarian; 92.3% in the experiment on T-47D breast; 88.7% in the experiment on BT-549 breast. The growth is 95.7% in the experiment with MDA-MB-435 melanoma; 102% in the experiment with SW-620 colon; 89.5% in the experiment with MCF7 breast; 73.6% in the experiment on HCT-116 colon; 102% with HCC-2998 colon; 85.4% in the experiment with KM12 colon.

In the case of `COC(=O)[C@]12CC[C@@H](C(/C=C/c3cccnc3)=N/O)[C@@H]1[C@H]1CC[C@@H]3[C@@]4(C)CC(=C/c5cccnc5)/C(=N/O)C(C)(C)[C@@H]4CC[C@@]3(C)[C@]1(C)CC2`, the growth in the experiment on SR leukemia is 11.4%; with RPMI-8226 leukemia it was 1.81% (active); with OVCAR-8 ovarian, 39%; with OVCAR-5 ovarian, 60.6%; in the experiment on OVCAR-4 ovarian it was 40.8%; in the experiment on SK-OV-3 ovarian, 64.7%. The growth in the experiment on IGROV1 ovarian was 16.9%; with OVCAR-3 ovarian, 37.4%; with HS 578T breast it was 78.6%; in the experiment with NCI/ADR-RES ovarian, 33.6%; in the experiment with T-47D breast, 27.3%; with BT-549 breast, 22.8%. The growth was 36.2% in the experiment with MDA-MB-435 melanoma; 45.5% with SW-620 colon; 25.6% with MCF7 breast; 18.9% with HCT-116 colon; 45.9% in the experiment on HCC-2998 colon; 37.7% in the experiment on KM12 colon.

Values taken from PubChem BioAssay (NCI).
